From the OligoGym collection
Also: reference of the scale not given here.

Each sequence was assayed against CHEK1 (assay: pooled miR-30 sensor sort-seq; sequence = guide strand). Settings: shRNA.
Sequence TTAATCTTCAGGAAGTGTCTCT has a sensor-assay potency score (higher = more potent) of 0.552.
With TTGTTGATATAGTAACCTGATT the sensor-assay potency score (higher = more potent) was -1.22.
TTTGGTAAAGAATCGTGTCATT gave a sensor-assay potency score (higher = more potent) of -0.878.
In the case of TTCTGGTTTAATATCCCTGTGA, the sensor-assay potency score (higher = more potent) was -0.58.
TAAAGTACCACACATCTTGTTC was tested, and the sensor-assay potency score (higher = more potent) was -0.726.
TTTCCAGTCAGAATACTCCTGA gave a sensor-assay potency score (higher = more potent) of -0.0829.
TGATATAGTAACCTGATTCATA showed a sensor-assay potency score (higher = more potent) of -0.794.
TTTGTCTGCATCCAATTTGGTA was tested, and the sensor-assay potency score (higher = more potent) was -0.969.
Sequence TTTTCTTCCATTGATAGCCCAA has a sensor-assay potency score (higher = more potent) of -0.419.
TTTGTTGTACCATCTATCTTTT showed a sensor-assay potency score (higher = more potent) of -0.765.
In the case of TTTTCTTCACTAGAAGCACTGT, the sensor-assay potency score (higher = more potent) was 0.254.
In the case of TATCCCATAAGGAAAGACCTGT, the sensor-assay potency score (higher = more potent) was -0.371.
In the case of TTGTCTGCATCCAATTTGGTAA, the sensor-assay potency score (higher = more potent) was -1.02.
TAAAGAATCGTGTCATTCTTTT gave a sensor-assay potency score (higher = more potent) of -0.659.
TTTTCTGGTTTAATATCCCTGT was tested, and the sensor-assay potency score (higher = more potent) was 0.0757.
Sequence TTCCACAGGACCAAACATCAAC has a sensor-assay potency score (higher = more potent) of -1.04.
TAGCAGCACTATATTCACCAGG was tested, and the sensor-assay potency score (higher = more potent) was -0.884.
TTCTTCACTAGAAGCACTGTTT gave a sensor-assay potency score (higher = more potent) of 0.0317.

The sequences below were run against CHI3L1 in the same assay as above. Settings: shRNA.
Sequence TTCAGGTACTGCACCTTGCTTT has a sensor-assay potency score (higher = more potent) of -0.412.
With TTGAGTGTGTTGAGCATGCCGT the sensor-assay potency score (higher = more potent) was -0.388.
For TAGAGCGTCACATCATTCCACT, the sensor-assay potency score (higher = more potent) was -0.926.
For TTTGTCTCTCCGTCCAGGGTAG, the sensor-assay potency score (higher = more potent) was -0.776.
With ATAATTAGTATGGTCACTGTGT the sensor-assay potency score (higher = more potent) was -0.0223.
AAATCGTAGGTCATGATGCTAA was tested, and the sensor-assay potency score (higher = more potent) was -0.871.
For TTGAGCATGCCGTAGAGCGTCA, the sensor-assay potency score (higher = more potent) was -0.951.
TTCCTTTATAAATTCGGCCTTC showed a sensor-assay potency score (higher = more potent) of -0.526.
In the case of TTGGAAAATCTTTGAGACCCAA, the sensor-assay potency score (higher = more potent) was -0.569.
In the case of TTTCCTGGTCGTCGTATCCTAC, the sensor-assay potency score (higher = more potent) was -0.76.
TCTGTCAGGACTTGCATCCTCC gave a sensor-assay potency score (higher = more potent) of -0.579.
With TTTGTATGCAGAGCAGCACTGG the sensor-assay potency score (higher = more potent) was -1.09.
For TAGCAGACCAGTTTGTATGCAG, the sensor-assay potency score (higher = more potent) was 0.269.
TATATTGGCAAAGCTGTAGATG was tested, and the sensor-assay potency score (higher = more potent) was -1.02.
With TAGTCAGTGTTGCTGAATCTGT the sensor-assay potency score (higher = more potent) was -1.28.
For TTGCATCCTCCTGACCTCGGAA, the sensor-assay potency score (higher = more potent) was -0.718.
TTGTATGCAGAGCAGCACTGGA gave a sensor-assay potency score (higher = more potent) of -1.21.
TTGCTTTTGACGCTTTCCTGGT gave a sensor-assay potency score (higher = more potent) of -0.698.
TGAATCTGTCAGGACTTGCATC showed a sensor-assay potency score (higher = more potent) of -0.763.
TTGGCAATGTCATAGCTGCTGT gave a sensor-assay potency score (higher = more potent) of -0.359.
ATCTTGGCAATGTCATAGCTGC was tested, and the sensor-assay potency score (higher = more potent) was -1.04.
TTTGACGCTTTCCTGGTCGTCG showed a sensor-assay potency score (higher = more potent) of -0.339.
